In PubChem BioAssay (NCI):
The panel holds about 79,000 compounds, 15% with a hit somewhere; the sample as a whole holds those more often. Calls of active or inactive are those of the source. No stated cut-off is given here; in the data, active means growth inhibition above about 70%; inactive means the rest.

What was measured:
[1] = NCI Yeast Anticancer Drug Screen. Data for the mec2-1 strain (AID 157); settings: S. cerevisiae mec2-1 strain, stronger effect = higher value
Method in brief: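 Growth inhibition is read against vehicle-treated controls after compound exposure of the mec2-1 yeast strain, which is defective in DNA damage repair or cell cycle control.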

[2] = NCI Yeast Anticancer Drug Screen. Data for the rad14 strain (AID 159);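 further: 0% = growth of vehicle-treated control cultures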; settings: S. cerevisiae rad14 strain growth inhibition, stronger effect = higher value
Method in brief: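 Test compounds were applied to a repair-deficient yeast strain. Its growth was then compared with that of cultures given vehicle alone, and inhibition was expressed relative to those controls.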

[3] = NCI Yeast Anticancer Drug Screen. Data for the sgs1 mgt1 strain (AID 161);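 further: 0% = growth of cultures given vehicle only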; settings: S. cerevisiae sgs1 mgt1 strain, stronger effect = higher value
Method in brief: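 Growth of a repair-deficient yeast mutant was monitored after compound treatment and expressed as inhibition relative to vehicle-treated cultures.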

[4] = NCI Yeast Anticancer Drug Screen. Data for the CLN2oe strain (AID 163);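 further: 0% = growth of vehicle-only control cultures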; settings: S. cerevisiae CLN2oe strain, stronger effect = higher value
Method in brief: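 Compound-treated yeast; growth vs vehicle ctrl = % inhibition. Genetically altered strain (cell-cycle control).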

[5] = NCI Yeast Anticancer Drug Screen. Data for the cln2 rad14 strain (AID 165);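 further: 0% = growth equal to vehicle treated cultures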; settings: S. cerevisiae cln2 rad14 strain, stronger effect = higher value
Method in brief: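 Growth inhibition, relative to vehicle-treated controls, is the read-out. The test organism is a yeast strain with defined genetic alterations, cln2 rad14.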

[6] = NCI Yeast Anticancer Drug Screen. Data for the bub3 strain (AID 167); settings: S. cerevisiae bub3 mutant strain, stronger effect = higher value
Method in brief: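 Yeast carrying a defined mutation is treated with each compound, and growth is compared with that of vehicle-exposed cells to give inhibition.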

[7] = NCI Yeast Anticancer Drug Screen. Data for the wt2 strain (AID 169);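 further: 0% = growth of vehicle-treated yeast cultures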; settings: S. cerevisiae wt2 strain growth inhibition, stronger effect = higher value
Method in brief: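 Compound exposure of yeast; growth compared with vehicle controls; inhibition reported.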

[8] = NCI Yeast Anticancer Drug Screen. Data for the mlh1 strain (AID 171);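 further: 0% = growth of vehicle-treated control cultures of the same strain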; settings: S. cerevisiae mlh1 strain growth inhibition, stronger effect = higher value
Method in brief: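 Compounds are applied to a genetically altered yeast strain, and its growth is compared with that of vehicle-treated cultures to give percent inhibition.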

[9] = NCI Yeast Anticancer Drug Screen. Data for the sgs1 strain (AID 173);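 further: 0% = growth of vehicle-only control cultures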; settings: S. cerevisiae sgs1 mutant, stronger effect = higher value
Method in brief: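 Compounds applied to genetically altered yeast; growth compared with vehicle-treated cultures to give % inhibition.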

[10] = NCI Yeast Anticancer Drug Screen. Data for the mlh1 rad18 strain (AID 175); settings: S. cerevisiae mlh1 rad18 strain growth inhibition, stronger effect = higher value
Method in brief: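 Cells of a genetically altered yeast strain, deficient in DNA damage repair, were treated with compound. Their growth was then compared with that of vehicle-treated cultures to give inhibition.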

[11] = NCI Yeast Anticancer Drug Screen. Data for the rad18 strain (AID 177); settings: S. cerevisiae rad18 mutant growth inhibition, stronger effect = higher value
Method in brief: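 Compounds are applied to a repair-deficient yeast strain, and growth is compared with that of vehicle-treated cultures to give percent inhibition.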

[12] = NCI Yeast Anticancer Drug Screen. Data for the rad52 strain (AID 147);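 further: 0% = growth of vehicle-treated control cultures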; settings: S. cerevisiae rad52 mutant growth inhibition, stronger effect = higher value
Method in brief: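 DNA repair-defective yeast; compound exposure; growth scored against vehicle controls.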

[13] = NCI Yeast Anticancer Drug Screen. Data for the wt1 strain (AID 149);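 further: 0% = growth of vehicle-treated wt1 cultures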; settings: S. cerevisiae wt1 strain (SPY 50644) growth inhibition, stronger effect = higher value
Method in brief: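 wt1 yeast, compound-treated; % growth inhibition vs vehicle control.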

[14] = NCI Yeast Anticancer Drug Screen. Data for the rad50EPP+ strain (AID 151);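 further: 0% = growth of vehicle-treated control cultures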; settings: S. cerevisiae rad50 mutant strain, stronger effect = higher value
Method in brief: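 rad50EPP+ yeast treated with test compounds. Readout: growth vs vehicle control.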

[15] = NCI Yeast Anticancer Drug Screen. Data for the mgt1 strain (AID 153); settings: S. cerevisiae mgt1 mutant growth inhibition, stronger effect = higher value
Method in brief: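 Growth inhibition relative to vehicle controls was scored for the mgt1 yeast strain after compound exposure.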

[16] = NCI Yeast Anticancer Drug Screen. Data for the rad50 strain (AID 155);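 further: 0% = growth of vehicle-only cultures of the same strain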; settings: S. cerevisiae rad50 strain growth inhibition, stronger effect = higher value
Method in brief: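 Genetically altered yeast (DNA repair pathway); compound treatment; growth inhibition vs vehicle ctrl.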

[17] = at 5.0 µM (retest, dose inferred, filed as 0.5)
[18] = at 50.0 µM (retest, dose inferred, filed as 5.0)

Measured: growth inhibition

O=C1C=CC(=Nc2ccc3c(c2)Cc2cc(NC(=O)C(F)(F)F)ccc2-3)O1
active: [1]; [17] 88% | [1]; [18] 95% | [1]; at 50.0 µM 96% | [1]; at 100.0 µM 96% | [2]; at 100.0 µM 98% | [3]; [18] 97% | [3]; at 50.0 µM 98.3% | [4]; at 100.0 µM 96% | [5]; [18] 93% | [6]; [18] 96% | [6]; at 50.0 µM 87.7% | [6]; at 100.0 µM 96% | [7]; at 100.0 µM 98% | [8]; at 100.0 µM 98% | [9]; at 100.0 µM 98% | [10]; [17] 79% | [10]; [18] 94% | [10]; at 50.0 µM 98.3% | [11]; at 100.0 µM 96%
inactive: [1]; at 11.0 µM 28% | [1]; at 33.0 µM 48% | [2]; at 1.2 µM 6% | [2]; at 3.7 µM 15% | [2]; at 11.0 µM 32% | [2]; at 33.0 µM 62% | [3]; [17] 51% | [4]; at 1.2 µM -4% | [4]; at 3.7 µM 1% | [4]; at 11.0 µM 10% | [4]; at 33.0 µM 23% | [5]; [17] 7% | [5]; at 50.0 µM 3.55% | [6]; at 1.2 µM -7% | [6]; at 3.7 µM -6% | [6]; [17] 25% | [6]; at 11.0 µM 0% | [6]; at 33.0 µM 13% | [7]; at 1.2 µM 1% | [7]; at 3.7 µM 3% | [7]; at 11.0 µM 15% | [7]; at 33.0 µM 26% | [8]; at 1.2 µM 3% | [8]; at 3.7 µM 9% | [8]; at 11.0 µM 22% | [8]; at 33.0 µM 39% | [9]; at 1.2 µM 7% | [9]; at 3.7 µM 15% | [9]; at 11.0 µM 34% | [9]; at 33.0 µM 63% | [11]; at 1.2 µM 4% | [11]; at 3.7 µM 13% | [11]; at 11.0 µM 32% | [11]; at 33.0 µM 57%

CNC(=O)OCc1c(COC(=O)NC)c(-c2ccc(Cl)c(Cl)c2)n2c1CCC2
active: [12]; at 33.0 µM 77% | [12]; at 100.0 µM 97% | [13]; at 33.0 µM 71% | [13]; at 100.0 µM 98% | [15]; at 33.0 µM 95% | [15]; at 100.0 µM 98% | [16]; at 33.0 µM 87% | [16]; [18] 98% | [16]; at 50.0 µM 84.9% | [16]; at 100.0 µM 97% | [1]; at 33.0 µM 85% | [1]; [18] 98% | [1]; at 50.0 µM 87.5% | [1]; at 100.0 µM 98% | [2]; at 33.0 µM 98% | [2]; at 100.0 µM 98% | [3]; [18] 99% | [3]; at 50.0 µM 78.5% | [4]; at 100.0 µM 98% | [5]; [18] 99% | [5]; at 50.0 µM 86.9% | [6]; at 33.0 µM 93% | [6]; [18] 99% | [6]; at 100.0 µM 97% | [7]; at 100.0 µM 97% | [8]; at 33.0 µM 98% | [8]; at 100.0 µM 97% | [9]; at 33.0 µM 88% | [9]; at 100.0 µM 97% | [10]; [18] 97% | [10]; at 50.0 µM 91.2% | [11]; at 33.0 µM 94% | [11]; at 100.0 µM 97%
inactive: [12]; at 1.2 µM -21% | [12]; at 3.7 µM -27% | [12]; at 11.0 µM -14% | [13]; at 1.2 µM -53% | [13]; at 3.7 µM -56% | [13]; at 11.0 µM -48% | [14]; at 1.2 µM -19% | [14]; at 3.7 µM -21% | [14]; at 11.0 µM -31% | [14]; at 33.0 µM -28% | [14]; at 100.0 µM 4% | [15]; at 1.2 µM -66% | [15]; at 3.7 µM -73% | [15]; at 11.0 µM -69% | [16]; at 1.2 µM -51% | [16]; at 3.7 µM -51% | [16]; [17] 17% | [16]; at 11.0 µM -37% | [1]; at 1.2 µM -74% | [1]; at 3.7 µM -47% | [1]; [17] -5% | [1]; at 11.0 µM -32% | [2]; at 1.2 µM -34% | [2]; at 3.7 µM -36% | [2]; at 11.0 µM -31% | [3]; [17] 32% | [4]; at 1.2 µM -4% | [4]; at 3.7 µM -13% | [4]; at 11.0 µM -13% | [4]; at 33.0 µM 65% | [5]; [17] 38% | [6]; at 1.2 µM -58% | [6]; at 3.7 µM -61% | [6]; [17] 52% | [6]; at 11.0 µM -35% | [6]; at 50.0 µM 55.6% | [7]; at 1.2 µM -14% | [7]; at 3.7 µM -14% | [7]; at 11.0 µM -14% | [7]; at 33.0 µM 62% | [8]; at 1.2 µM -94% | [8]; at 3.7 µM -90% | [8]; at 11.0 µM -81% | [9]; at 1.2 µM -11% | [9]; at 3.7 µM -20% | [9]; at 11.0 µM -29% | [10]; [17] 5% | [11]; at 1.2 µM -39% | [11]; at 3.7 µM -46% | [11]; at 11.0 µM -32%
